# Reference: PubChem BioAssay (Tox21)
# Inconclusive results are not listed. A call without a number means that no potency is given here. Values without a mark were called inactive. Calls of active or inactive are those of the source. Unless noted, calls follow the shape of the dose curve; as a rule, active = well fitted curve in the direction sought with a large enough effect in the repeat runs; inconclusive = weak or mixed curves; inactive = no such curve, though single readings can be large; an effect the other way counts as inactive or inconclusive.
# Assays:
# [1] = target: Retinoic acid receptor RXR-alpha (Homo sapiens) (UniProt P19793); test: qHTS assay to identify small molecule agonists of the RXR signaling pathway (AID 1159527; calls by dose curve; also: nearly all actives have a fitted effect of over 35% in size)
# Outline: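 qHTS of the Tox21 10K library in GeneBLAzer RXR-alpha HEK 293T cells carrying a beta-lactamase reporter […]; 16 hr treatment, 9-cis retinoic acid as agonist control, FRET read-out.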
# [2] = qHTS assay to identify small molecule agonists of the RXR signaling pathway - cell viability counter screen (AID 1159529); also: series mostly up to about 77 µM; nearly all actives have a fitted effect of over 50% in size
# Outline: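 Cell viability is measured by CellTiter-Glo luminescence, 30 min at room temperature, in wells already read for beta-lactamase. Engineered HEK 293T cells (RXR-alpha-UAS-bla) are dosed 16 hr at 37 C. Tetraoctyl ammonium bromide serves as positive control.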
# [3] = qHTS assay to identify small molecule antagonists of the retinoid acid receptor (RAR) signaling pathway - cell viability counter screen (AID 1159551); also: nearly all actives have a fitted effect of over 35% in size
# Outline: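 Cytotoxicity counter screen in C3RL4 cells: 6 h compound exposure with 1 uM retinol (final), viability from cellular ATP by luminescence.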
# [4] = qHTS assay to identify small molecule antagonists of the retinoic acid receptor (RAR) signaling pathway (AID 1159552; also: nearly all actives have a fitted effect of over 50% in size)
# Outline: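 Quantitative HTS in C3RL4 RARE-luciferase reporter cells. Compounds were added with 1 uM (final) retinol; luminescence was read after 6 hr.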
# [5] = qHTS assay to identify small molecule agonists of the retinoic acid receptor (RAR) signaling pathway (AID 1159553); also: potency is read from the fitted curve at half-maximal effect
# Outline: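 Agonist activity was scored in C3RL4 cells bearing a retinoic acid response element luciferase construct. Cells were treated with compounds for 6 hr at 37 C, and luciferase signal was measured as luminescence.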
# [6] = qHTS assay to identify small molecule antagonists of the estrogen related receptor (ERR) signaling pathway from Tox21 library - cell viability counter screen (AID 1224834); also: nearly all actives have a fitted effect of over 30% in size; also: potency is read from the fitted curve at half-maximal effect
# Outline: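 Cytotoxicity of test substances is gauged in the same ERR cells used for the antagonist screen, after 17.5 h of compound treatment at 37 C, by CellTiter-Fluor fluorescence measured after 30 min.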
# [7] = target: Luciferin 4-monooxygenase (Photinus pyralis) (UniProt P08659); test: qHTS assay to identify small molecule inhibitors of firefly luciferase (AID 1224835); also: nearly all actives have a fitted effect of over 25% in size; also: potency is read from the fitted curve at half-maximal effect
# Outline: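 Quantitative HTS format; KM concentrations of both substrates. Purified P. pyralis FLuc activity quantified from luminescence images.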
# [8] = qHTS assay to identify small molecule agonists of the constitutive androstane receptor (CAR) signaling pathway - cell viability counter screen (AID 1224836); also: nearly all actives have a fitted effect of over 45% in size; also: potency is read from the fitted curve at half-maximal effect
# Outline: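 Counter screen multiplexed with the CAR reporter readout: HepG2 cells co-transfected with hCAR and the CYP2B6-2.2kb construct receive a 15-concentration compound series and 0.75 uM PK11195 (final), then CellTiter-Fluor fluorescence is read after 23 h.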
# [9] = qHTS assay to identify small molecule antagonists of the constitutive androstane receptor (CAR) signaling pathway - cell viability counter screen (AID 1224837); also: nearly all actives have a fitted effect of over 45% in size; also: potency is read from the fitted curve at half-maximal effect
# Outline: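 Multiplexed cytotoxicity read-out for the CAR antagonist screen: double-stable HepG2-CYP2B6-hCAR cells co-treated with 50 nM CITCO (final) and compound over 15 concentrations, incubated 23 hr, then assessed by CellTiter-Fluor fluorescence.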
# [10] = target: Nuclear receptor subfamily 1 group I member 3 (Homo sapiens) (UniProt Q14994); test: qHTS assay to identify small molecule antagonists of the constitutive androstane receptor (CAR) signaling pathway (AID 1224838); also: nearly all actives have a fitted effect of over 40% in size
# Outline: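 Compounds were titrated across 15 concentrations onto HepG2 cells double-stably expressing hCAR and a CYP2B6-2.2kb reporter, together with 50 nM CITCO (final). After 24 h at 37 C, luciferase activity was measured by luminescence.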
# [11] = target: Nuclear receptor subfamily 1 group I member 3 (Homo sapiens) (UniProt Q14994); test: qHTS assay to identify small molecule agonists of the constitutive androstane receptor (CAR) signaling pathway (AID 1224839); also: nearly all actives have a fitted effect of over 15% in size; also: potency is read from the fitted curve at half-maximal effect
# Outline: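 A 15-concentration quantitative screen uses HepG2 cells co-transfected stably with human CAR and CYP2B6-2.2kb reporter. Treatment lasts 24 h with 0.75 uM PK11195 final present; ONE-Glo luminescence is the signal.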
# [12] = qHTS assay to identify small molecule antagonists of the estrogen related receptor signaling pathway with the pleiotropic PPARgamma coactivator (PGC) from Tox21 10K library - cell viability counter screen (AID 1224840; active = well fitted cell-killing curve with a large enough effect in the repeat runs, not every such curve was filed as active; also: nearly all actives have a fitted effect of over 40% in size)
# Outline: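 Step one, plate 2,000 PGC/ERR cells per well; step two, incubate 6 h at 37 C/5% CO2; step three, pin-transfer compounds; step four, incubate 17.5 h; step five, add CellTiter-Fluor and read fluorescence after 30 min.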
# [13] = qHTS assay to identify small molecule agonists of the estrogen related receptor signaling pathway with the pleiotropic PPARgamma coactivator (PGC) from Tox21 10K library (AID 1224842); also: nearly all actives have a fitted effect of over 15% in size
# Outline: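 PGC/ERR reporter cells (NTP line) were seeded 2,000 per well, rested 6 h at 37 C/5% CO2, then pin-dosed with compounds in DMSO for 18 h at 37 C; luciferase read by One-Glo luminescence after 30 min at room temperature.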
# [14] = qHTS assay to identify small molecule antagonists of the estrogen related receptor (ERR) signaling pathway - cell viability counter screen (AID 1224818);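 also: series mostly up to about 46 µM; viability measured after 17.5 h of compound exposure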
# Outline: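 Cells carrying the ERR pathway reporter were seeded and incubated for 6 hours before compound addition. After a 17.5-hour exposure at 37 C, live-cell protease activity was measured by CellTiter-Fluor fluorescence following 30 minutes of incubation.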
# [15] = qHTS assay to identify small molecule antagonists of the estrogen related receptor signaling pathway with the pleiotropic PPARgamma coactivator (PGC) cell viability counter screen (AID 1224822;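 also: series mostly up to about 46 µM; viability read after 17.5 h compound exposure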)
# Outline: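 Seed PGC/ERR cells (2,000/well); incubate 6 h at 37 C/5% CO2; pin-transfer compounds in DMSO; incubate 17.5 h at 37 C; add CellTiter-Fluor; after 30 min read fluorescence.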
# [16] = qHTS assay to identify small molecule antagonists of the estrogen related receptor signaling pathway with the pleiotropic PPARgamma coactivator (PGC) from Tox21 10K library (AID 1224841; call rule not given here; also: actives are mostly falling curves and most rising ones were filed inactive; nearly all actives have a fitted effect of over 50% in size; also: potency is read from the fitted curve at half-maximal effect)
# Outline: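 Antagonism in this quantitative HTS is taken from loss of luciferase signal in PGC/ERR cells. Cells (2,000/well) are treated with compounds in DMSO after a 6 h settling period and read by One-Glo luminescence after 18 h.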
# Sequence of Retinoic acid receptor RXR-alpha (Homo sapiens) (P19793 whole entry, looked up): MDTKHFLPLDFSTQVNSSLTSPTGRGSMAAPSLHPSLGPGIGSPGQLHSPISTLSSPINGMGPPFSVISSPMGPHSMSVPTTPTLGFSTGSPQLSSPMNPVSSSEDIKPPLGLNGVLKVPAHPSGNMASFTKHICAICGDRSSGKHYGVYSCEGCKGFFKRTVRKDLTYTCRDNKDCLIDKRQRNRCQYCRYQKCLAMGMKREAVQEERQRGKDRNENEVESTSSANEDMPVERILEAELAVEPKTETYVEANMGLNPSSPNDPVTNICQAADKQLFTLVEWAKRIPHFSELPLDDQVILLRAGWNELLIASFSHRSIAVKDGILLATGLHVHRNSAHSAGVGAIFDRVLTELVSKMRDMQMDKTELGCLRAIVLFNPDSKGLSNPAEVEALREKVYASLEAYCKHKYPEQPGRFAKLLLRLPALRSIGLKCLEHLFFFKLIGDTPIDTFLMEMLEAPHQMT
# Sequence of Nuclear receptor subfamily 1 group I member 3 (Homo sapiens) (Q14994 whole entry, looked up): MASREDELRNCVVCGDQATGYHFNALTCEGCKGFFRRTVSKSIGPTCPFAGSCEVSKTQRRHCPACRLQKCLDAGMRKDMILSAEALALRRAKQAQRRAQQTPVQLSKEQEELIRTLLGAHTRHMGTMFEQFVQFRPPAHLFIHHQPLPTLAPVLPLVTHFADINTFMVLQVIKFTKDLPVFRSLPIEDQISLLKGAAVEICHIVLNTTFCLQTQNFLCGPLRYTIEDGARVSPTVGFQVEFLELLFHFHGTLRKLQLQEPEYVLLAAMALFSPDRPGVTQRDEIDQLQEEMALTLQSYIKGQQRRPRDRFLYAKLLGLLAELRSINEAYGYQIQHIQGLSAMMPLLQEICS
# Sequence of Luciferin 4-monooxygenase (Photinus pyralis) (P08659 whole entry, looked up): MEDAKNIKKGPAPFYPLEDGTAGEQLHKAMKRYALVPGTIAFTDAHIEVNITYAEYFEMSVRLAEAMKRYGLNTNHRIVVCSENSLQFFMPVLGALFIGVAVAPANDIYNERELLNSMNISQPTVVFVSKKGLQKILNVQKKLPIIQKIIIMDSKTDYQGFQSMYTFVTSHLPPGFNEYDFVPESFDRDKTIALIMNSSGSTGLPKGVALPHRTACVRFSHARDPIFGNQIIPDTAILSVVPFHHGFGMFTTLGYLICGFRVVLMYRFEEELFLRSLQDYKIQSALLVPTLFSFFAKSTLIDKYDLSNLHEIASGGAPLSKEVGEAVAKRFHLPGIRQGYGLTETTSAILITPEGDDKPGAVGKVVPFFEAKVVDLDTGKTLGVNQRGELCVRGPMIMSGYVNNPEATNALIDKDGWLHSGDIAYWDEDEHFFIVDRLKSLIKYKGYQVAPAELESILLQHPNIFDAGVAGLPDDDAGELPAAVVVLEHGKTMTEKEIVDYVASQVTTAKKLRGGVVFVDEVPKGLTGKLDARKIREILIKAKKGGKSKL
SMILES,outcome [1],Potency [2],outcome [3],outcome [4],Potency [5],Potency [6],Potency [7],Potency [8],Potency [9],Potency [10],Potency [11],Potency [12],Potency [13],outcome [14],outcome [15],Potency [16]
CC(CC(C#N)(c1ccccc1)C(C)C)N(C)C (stereo unspecified),inactive,inactive,inactive,inactive,inactive,inactive,inactive,inactive,inactive,inactive,inactive,inactive,inactive,–,–,–
OCCc1ccncc1,inactive,inactive,inactive,inactive,inactive,inactive,inactive,inactive,inactive,–,–,inactive,inactive,–,–,–
O=C(OC1C[C@H]2CC[C@@H](C1)[N+]21CCCC1)C(O)(c1ccccc1)c1ccccc1 (stereo partly specified),inactive,inactive,inactive,inactive,inactive,inactive,inactive,inactive,inactive,inactive,inactive,inactive,–,–,–,–
c1ccc(CCNc2nc(-c3ccccc3)cs2)cc1,inactive,inactive,inactive,inactive,2.11 µM (active),inactive,3.47 µM (active),inactive,inactive,inactive,7.5 µM (active),inactive,–,–,–,–
O=[N+]([O-])c1cccc(I)c1,–,inactive,inactive,inactive,inactive,inactive,inactive,inactive,inactive,inactive,inactive,inactive,–,–,–,–
CCc1c(C)[nH]c2c1C(=O)C(CN1CCOCC1)CC2 (stereo unspecified),inactive,inactive,–,inactive,inactive,inactive,inactive,inactive,inactive,–,–,inactive,–,inactive,inactive,–
O=C(O)c1ccc(O)c(O)c1,–,inactive,inactive,inactive,inactive,inactive,inactive,inactive,inactive,inactive,inactive,inactive,–,–,–,–
CC(Cc1ccccc1)(NC(=O)CN)c1ccccc1 (stereo unspecified),inactive,inactive,inactive,inactive,inactive,inactive,inactive,inactive,inactive,–,–,inactive,–,–,–,–
Cc1cccc(C)c1NC(=O)CN1CCCC1,inactive,inactive,–,inactive,inactive,inactive,inactive,inactive,inactive,–,–,inactive,–,–,–,–
CC1(C)[C@@H]2CC[C@]3(C2)[C@@H]1C(=O)CCC3(C)C,inactive,inactive,inactive,inactive,inactive,inactive,inactive,inactive,inactive,inactive,inactive,inactive,–,–,–,–
O=C(O)COCC(=O)O,–,inactive,inactive,inactive,inactive,inactive,inactive,inactive,inactive,inactive,inactive,inactive,–,–,–,–
CCOC(OCC)OCC,–,inactive,inactive,inactive,inactive,inactive,inactive,inactive,inactive,inactive,inactive,inactive,–,–,–,–
CC(=O)c1ccc(Cl)c(Cl)c1Cl,–,inactive,inactive,inactive,inactive,inactive,inactive,inactive,inactive,inactive,inactive,inactive,–,–,–,–
Cc1ccc(Cl)c(OCC(O)CNC(C)(C)C)c1 (stereo unspecified),inactive,inactive,inactive,inactive,inactive,inactive,inactive,inactive,inactive,–,–,inactive,–,–,–,–
O=c1c2ccccc2oc2ccccc12,–,inactive,inactive,inactive,27.3 µM (active),inactive,20 µM (active),inactive,inactive,inactive,24.3 µM (active),inactive,–,–,–,–
Cc1ccc(S(=O)(=O)NC(=O)NC2CCCC2)cc1,inactive,inactive,inactive,inactive,inactive,inactive,inactive,inactive,inactive,inactive,inactive,inactive,–,–,–,–
COc1ccc(CN(CCN(C)C)c2ncccn2)cc1,inactive,inactive,inactive,inactive,inactive,inactive,inactive,inactive,inactive,–,–,inactive,–,–,–,–
O=Cc1ccc([N+](=O)[O-])cc1,inactive,inactive,–,inactive,19.4 µM (active),inactive,inactive,inactive,inactive,–,61.5 µM (active),inactive,–,–,–,–
CC(C)C[C@H](NC(=O)[C@H](Cc1ccccc1)NC(=O)c1cnccn1)B(O)O,–,inactive,inactive,inactive,0.0094 µM (active),0.0841 µM (active),inactive,0.298 µM (active),0.266 µM (active),–,inactive,–,inactive,–,–,0.0188 µM (active)
CCN(CC)CC(=O)OCC(=O)[C@@]1(O)CC[C@H]2[C@@H]3CCC4=CC(=O)CC[C@]4(C)[C@H]3[C@@H](O)C[C@@]21C,–,inactive,inactive,inactive,inactive,inactive,inactive,inactive,inactive,inactive,inactive,inactive,–,–,–,–
CC(=O)Nc1ccn(C2COC(COC(=O)c3ccccc3)O2)c(=O)n1 (stereo unspecified),–,inactive,inactive,inactive,inactive,inactive,inactive,inactive,inactive,–,inactive,inactive,inactive,–,–,inactive
O=C(c1ccc(Cl)cc1)c1ccc(Cl)cc1,–,inactive,inactive,inactive,inactive,inactive,inactive,inactive,inactive,–,–,inactive,–,–,–,–
